# Screening results deposited in PubChem by Sanford-Burnham Center for Chemical Genomics.
# In the library only some 3% were active in any assay of this set; here they are far more common.
# C8 TRAIL sens = viability loss with TRAIL in NB7+C8 cells, primary screen, TRAIL sensitizer project, cell-based, ATPlite luminescence; inhibition (viability loss, TRAIL sensitization), % at 10 µM; hit rate 1% among 360,000; AID 624354, 2012;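 active = compounds causing at least 50% loss of cell viability in the single-dose screen, relative to plate controls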
# PPC-1+TRAIL kill = compounds killing PPC-1 cancer cells with TRAIL present, primary screen, TRAIL potentiator project, ATPLite luminescence, uHTS. PPC-1 cells + TRAIL, ATPLite viability luminescence. cell killing (% activity), % at 4 µM or 5 µM. hit rate 0.41% among 220,000. AID 1443, 2008;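 active = cell killing above 50% in the first pass at 4 µM, then a duplicate retest at 5 µM averaging 50% or more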;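 also: plate controls were cells with TRAIL plus DMSO for no effect and medium-only wells lacking cells for full effect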
# SENP8 block-1 = human SENP8 protease inhibitors, primary screen, biochemical, fluorescence, Nedd8 protein substrate, uHTS. Sentrin-specific protease 8 (Homo sapiens), Q96LD8. recombinant SENP8. inhibition, % at 20 µM. hit rate 0.64% among 360,000. AID 602440, 2012; in the data active = inhibition mostly above about 40%, no sharp cut-off; inactive = mostly below about 27%
# SENP6 block = SENP6 protease inhibitors, primary screen, biochemical, luminescence, uHTS | Recombinant SENP6 catalytic domain, aminoluciferin luminescence | inhibition, % at 10 µM | hit rate 1.8% among 330,000;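 active = inhibition above about 50% at the single tested dose, limit read from the data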;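 also: plate controls were DMSO wells with enzyme for no effect and DMSO wells lacking enzyme for full effect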
# Target sequence (Q9GZR1 628-1112 limits assumed): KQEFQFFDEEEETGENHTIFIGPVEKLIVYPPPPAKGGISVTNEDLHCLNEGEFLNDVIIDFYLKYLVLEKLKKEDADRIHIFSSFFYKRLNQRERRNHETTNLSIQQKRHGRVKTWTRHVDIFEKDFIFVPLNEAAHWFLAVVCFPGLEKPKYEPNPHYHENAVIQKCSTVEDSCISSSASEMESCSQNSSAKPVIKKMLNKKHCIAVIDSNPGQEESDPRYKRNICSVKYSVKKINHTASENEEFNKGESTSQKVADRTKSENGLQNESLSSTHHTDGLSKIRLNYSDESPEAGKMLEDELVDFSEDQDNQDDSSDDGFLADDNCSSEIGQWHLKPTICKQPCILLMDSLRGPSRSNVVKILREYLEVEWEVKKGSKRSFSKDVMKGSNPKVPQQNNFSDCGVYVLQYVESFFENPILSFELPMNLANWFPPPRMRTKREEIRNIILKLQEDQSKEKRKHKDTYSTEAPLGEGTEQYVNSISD
# SENP8 block-2 = SENP8 protease inhibitors, primary screen, biochemical, luminescence. purified SENP8, Z-RLRGG-aminoluciferin cleavage. inhibition, % at 10 µM. hit rate 1.2% among 330,000. AID 2540, 2010; in the data active = inhibition above about 50%
# SENP7 inh = SENP7 protease inhibitors, primary screen, biochemical, luminescence, uHTS | Sentrin-specific protease 7 (Homo sapiens), Q9BQF6 | recombinant SENP7, Z-RLRGG-aminoluciferin luminescence, 40 min | inhibition, % at 5 µM | hit rate 1.5% among 330,000;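 active = inhibition above about 50% at the single test dose, limit read from the data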;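 also: plate controls were DMSO with enzyme for no effect and no enzyme buffer wells for full effect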
# SENP8 conf = human SENP8 protease inhibitors, confirmation, biochemical, Nedd8 protein substrate, single concentration. shares compounds with SENP8 block-1. purified SENP8, Nedd8-AMC/pro-Nedd8 cleavage fluorescence, 30 min. inhibition, % at 25 µM. hit rate 15% among 1,400. AID 624319, 2012; in the data active = inhibition mostly above about 39%, no sharp cut-off; inactive = mostly below about 34%
# Numbers without * were called inactive; / = not tested or not shown.
SMILES,C8 TRAIL sens,PPC-1+TRAIL kill,SENP8 block-1,SENP6 block,SENP8 block-2,SENP7 inh,SENP8 conf
S=C(Nc1ccc2c(c1)OCO2)Nc1ccc2c(c1)OCO2,8,8,53*,37,5,7,21
O=C(NNC(=O)c1ccccc1Br)c1ccccc1Cl,3,0,8,-12,-4,6,/
O=C(N/N=C/c1ccncc1)c1cccs1,-2,/,9,9,-14,2,/
Cc1ccc(-c2cc(C(=O)NCc3ccccn3)c3ccccc3n2)cc1,21,29,-228,-12,2,3,/
CCOC(=O)c1ccc(NC(=O)c2nc[nH]c2C(=O)N(C)CCO)cc1,6,/,6,/,/,/,/
CCOC(=O)C(/C=C(\C#N)C(=O)OCC)=C(/N)N1CCN(c2ccc(Cl)cc2)CC1,3,3,46*,-7,-3,7,23
COc1ccc(/C=C/C(=O)NC(=S)Nc2ccc(N3CCN(C(C)=O)CC3)cc2)cc1,29,10,51*,-7,-3,2,13
C=CCN1C=CC(=C/C=C(/C#N)C(=O)OCC)C=C1,49*,43,61*,-31,-12,-9,29
CN(C)c1cccc2c1c(NC(=O)c1ccc(F)cc1)nn2C,-5,-2,55*,0,8,8,15
Cc1ccc(Nc2nc(=O)c3cc([N+](=O)[O-])ccc3s2)cc1,4,-9,33,-9,0,-4,/
O=C(O)C1C=CCC(C(=O)O)C1 (centres undefined),-4,/,-2,/,/,/,/
COc1cc(C2(c3ccc(O)c(OC)c3)C(=O)Nc3c(C)cc(Br)cc32)ccc1O,-17,/,40*,-10,-8,10,15
COc1ccc(N2C(=O)[C@@H]3[C@H](C2=O)[C@H]2c4ccccc4C=CN2[C@@H]3C(=O)Nc2ccccc2)cc1,-2,15,44*,20,-7,-4,80*
O=C(Nc1nccs1)C1CCCCN1S(=O)(=O)c1ccccc1 (centres undefined),6,22,45*,14,1,-6,-1
CCOC(=O)C1CCCN(C(=O)COc2ccc(C(C)(C)C)cc2)CC1 (centres undefined),-1,/,22,/,/,/,/
COC(=O)c1noc(-c2ccc(C)cc2)n1,-12,10,18,-2,-26,-13,/
CC1(C)CC2CC(C)(CN2C(=O)COC(=O)CNC(=O)c2ccc(Cl)c(Cl)c2)C1 (centres undefined),2,5,20,2,6,12,/
O=S1(=O)C[C@@H](N2CCN(c3ccccn3)CC2)[C@H](COCc2ccccc2)N1,-14,/,9,/,/,/,/
C[C@H](NC(=O)c1nc[nH]c1C(=O)N[C@@H](CCCCNC(=O)OC(C)(C)C)C(=O)OC(C)(C)C)C(=O)OCc1ccccc1,23,/,1,-13,-5,7,/
CC1=NN(c2ccc(C(F)(F)F)cn2)C(=O)C1,17,-2,75*,15,8,12,58*
CC(=O)c1ccc(NC(=O)c2noc3c2CCCCC3)cc1,19,-4,3,26,-6,22,/
COc1ccc(NC(=O)[C@@H](NC(=O)N2C[C@H]3C[C@@H](C2)c2cccc(=O)n2C3)C(C)C)cc1OC,-11,/,45*,4,4,-4,10
NC(=O)CC(NC(=O)c1ccccc1)C(=O)O (centres undefined),14,/,42*,-14,-6,-19,18
NNc1nnc2c3cc(F)ccc3n(CCc3ccccc3)c2n1,-12,/,52*,17,5,-1,39
Cc1cccc(CSc2nc3c(c(-c4cccs4)c2C#N)CN(C)CC3)c1,-2,26,40*,-3,6,1,4
SMILES,C8 TRAIL sens,PPC-1+TRAIL kill,SENP8 block-1,SENP6 block,SENP8 block-2,SENP7 inh,SENP8 conf
COc1cccc(C(=O)/C=C/Nc2ccc(S(=O)(=O)Nc3nc(C)cc(C)n3)cc2)c1,0,0,-423,2,-6,10,/
O=C1CCC2(CC1)NC(=O)N(c1ccccc1)N2,-6,13,37*,3,5,10,-7
Cc1ccc(NC(=O)N2CCCc3ccccc32)cc1,-12,3,14,-17,-8,-2,/
Cc1nc2nc(-c3cccs3)cn2nc1C,0,-12,-367,-3,-9,-7,/
CCc1cc([N+](=O)[O-])cc(CC)c1N,-14,-7,45*,3,-1,1,16
COc1ccc(NS(=O)(=O)NC(=O)c2c(C)n(C)c3ccccc23)cc1,-6,/,39*,-10,-5,-14,14
COC(=O)c1sc2nc(C)nc(SCC(=O)Nc3sccc3C(N)=O)c2c1C,-7,/,-13,-19,-11,-5,/
CC(=O)Nc1ccc(NC(=O)C2CCCN2C(=O)Nc2ccc(F)c([N+](=O)[O-])c2)cc1 (centres undefined),0,9,31,-17,1,4,/
Cc1ccc(N2C(=O)Cc3ccccc3C2=O)cc1,-4,/,69*,40,23,17,55*
CCCCNC(=O)C1(C)CCN1Cc1cccc2c(OC)cc(C(=O)OCC)cc12 (centres undefined),13,/,-15,/,/,/,/
Cc1ccccc1OCC(=O)OCC(=O)c1c[nH]c2ccccc12,8,/,-13,-14,-16,-15,/
CCOc1ccccc1N1CCN(C(=O)c2ccccc2)CC1,-7,25,18,-8,0,7,/
CSc1ncc(Cl)c(C(=O)Nc2ccc(C)c(C)c2)n1,-6,/,20,-14,-17,-15,/
COc1cc(C)c(C(=O)CSc2nnc(CNC(=O)c3ccco3)n2C)cc1C,0,/,8,-13,-2,3,/
C=CC[C@]12C[C@@H](OC)C(=O)C=C1O[C@@H](c1ccc(OC)c(OC)c1)[C@H]2C,13,/,42*,-3,4,-2,11
